Results: PubChem BioAssay (Tox21)
Records with an inconclusive call do not appear. Calls of active or inactive are those of the source. Unless noted, the call rests on the fitted dose curve; in most records, active means well fitted curve in the direction sought with a large enough effect in the repeat runs; inconclusive means weak or mixed curves; inactive means no such curve, though single readings can be large; an effect the other way counts as inactive or inconclusive.

Legend:
[1] = qHTS assay to identify small molecule agonists of the peroxisome proliferator-activated receptor delta (PPARd) signaling pathway - cell viability counter screen (AID 743211); further: on the % scale 0 is the no-effect control and ±100 the full control effect; nearly all actives have a fitted effect of over 55% in size
Procedure, shortened: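 HEK293H PPARd-bla, 3000 cells/well; 5 h preincubation 37C/5% CO2; cpd in DMSO, 17 h 37C; B/G FRET substrate 2 h RT; CellTiter-Glo 30 min RT, luminescence.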

[2] = qHTS assay to identify small molecule antagonists of the peroxisome proliferator-activated receptor delta (PPARd) signaling pathway - cell viability counter screen (AID 743213); further: on the % scale 0 is the no-effect control and ±100 the full control effect; nearly all actives have a fitted effect of over 50% in size
Procedure, shortened: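 CellTiter-Glo was added to PPARd-bla HEK293H wells following 17 h compound treatment in the presence of 300 nM L165041. Luminescence was recorded after 30 min at room temperature.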

[3] = target: Bile acid receptor (Homo sapiens) (UniProt Q96RI1); assay: qHTS assay to identify small molecule antagonists of the farnesoid-X-receptor (FXR) signaling pathway (AID 743217; active means well fitted inhibition curve with a large enough effect in the signal ratio in the repeat runs, not every such curve was filed as active; the % refers to the signal ratio; further: on the % scale 0 is the no-effect control and ±100 the full control effect)
Procedure, shortened: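 FXR-UAS-bla HEK 293T cells (beta-lactamase reporter) given compound plus chenodeoxycholic acid (50 uM final), 16 h at 37C. LiveBLAzer B/G FRET substrate added for 2 h at room temperature; fluorescence read.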

[4] = qHTS assay to identify small molecule agonists of the farnesoid-X-receptor (FXR) signaling pathway - cell viability counter screen (AID 743218); further: on the % scale 0 is the no-effect control and ±100 the full control effect; nearly all actives have a fitted effect of over 45% in size
Procedure, shortened: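 FXR-UAS-bla HEK 293T cells exposed to compounds for 16 h at 37C. Cytotoxicity read in the same wells by CellTiter-Glo luminescence after 30 min at room temperature, following the beta-lactamase FRET read.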

[5] = qHTS assay to identify small molecule antagonists of the farnesoid-X-receptor (FXR) signaling pathway - cell viability counter screen (AID 743221; active means well fitted cell-killing curve with a large enough effect in the repeat runs, not every such curve was filed as active; further: on the % scale 0 is the no-effect control and ±100 the full control effect; nearly all actives have a fitted effect of over 50% in size)
Procedure, shortened: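 Luminescence from CellTiter-Glo measures cytotoxicity in GeneBLAzer FXR-UAS-bla HEK 293T cells. Cells were exposed to compounds with 50 uM chenodeoxycholic acid (final) for 16 h at 37 C, in wells also used for the reporter readout.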

[6] = target: Vitamin D3 receptor (Homo sapiens) (UniProt P11473); assay: qHTS assay to identify small molecule agonists of the vitamin D receptor (VDR) signaling pathway (AID 743222; calls by dose curve; further: on the % scale 0 is the no-effect control and ±100 the full control effect)
Procedure, shortened: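 VDR-bla cells plated 4 h at 37 C, then exposed to compounds for 16 h at 37 C. Beta-lactamase reporter activity measured by fluorescence after 2 h room-temperature loading with LiveBLAzer B/G FRET substrate.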

[7] = target: Vitamin D3 receptor (Homo sapiens) (UniProt P11473); assay: qHTS assay to identify small molecule antagonists of the vitamin D receptor (VDR) signaling pathway (AID 743223; active means well fitted inhibition curve with a large enough effect in the signal ratio in the repeat runs, not every such curve was filed as active; the % refers to the signal ratio; further: on the % scale 0 is the no-effect control and ±100 the full control effect)
Procedure, shortened: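 Antagonist mode uses 1alpha,25-dihydroxyvitamin D3 at 3 nM final as stimulus. VDR-bla cells receive compounds in DMSO, incubate 16 h at 37C, then a beta-lactamase FRET substrate for 2 h at room temperature before fluorescence measurement.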

[8] = qHTS assay to identify small molecule agonists of the vitamin D receptor (VDR) signaling pathway - cell viability counter screen (AID 743224); further: series mostly up to about 63 µM; on the % scale 0 is the no-effect control and ±100 the full control effect; nearly all actives have a fitted effect of over 50% in size
Procedure, shortened: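 VDR-bla cells, 4 h after plating, exposed to compounds for 16 h at 37C; viability then read in the same wells as CellTiter-Glo luminescence after 30 min at room temperature, following the bla FRET read.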

[9] = qHTS assay to identify small molecule antagonists of the vitamin D receptor (VDR) signaling pathway - cell viability counter screen (AID 743225); further: on the % scale 0 is the no-effect control and ±100 the full control effect; nearly all actives have a fitted effect of over 50% in size
Procedure, shortened: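 Read-out: CellTiter-Glo luminescence measured 30 min after reagent addition at room temperature. Cells were VDR-bla HEK 293T exposed 16 h at 37C, 5% CO2, to compound with 3 nM final calcitriol agonist.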

[10] = qHTS assay to identify small molecule agonists of the NFkB signaling pathway (AID 1159509; active means well fitted curve in the direction sought with a large enough effect in the signal ratio in the repeat runs, not every such curve was filed as active; the % refers to the signal ratio; further: series mostly up to about 61 µM; on the % scale 0 is the no-effect control and ±100 the full control effect)
Procedure, shortened: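 NFkB-bla ME-180 cells with a beta-lactamase reporter under an NF-kB response element were plated overnight, treated with compounds in DMSO for 5 hr at 37 C, then loaded with FRET substrate for 1.5 hr at room temperature.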

[11] = qHTS assay to identify small molecule agonists of the NFkB signaling pathway - cell viability counter screen (AID 1159515; calls by dose curve; further: series mostly up to about 61 µM; on the % scale 0 is the no-effect control and ±100 the full control effect; nearly all actives have a fitted effect of over 55% in size)
Procedure, shortened: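 NFkB-bla ME-180 cells, 2,000/well, plated overnight at 37 C; compound added for 5 hr at 37 C. Viability read in the same wells as the bla reporter, by CellTiter-Glo luminescence after 30 min at room temperature.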

[12] = qHTS assay to identify small molecule agonists of the endoplasmic reticulum stress response signaling pathway (AID 1159516; active means well fitted activation curve with a large enough effect in the signal ratio in the repeat runs, not every such curve was filed as active; the % refers to the signal ratio; further: on the % scale 0 is the no-effect control and ±100 the full control effect)
Procedure, shortened: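 CellSensor ESRE-bla HeLa cells, 1,500 per well, plated overnight, then exposed to compounds for 5 hr at 37 C. Beta-lactamase reporter read with LiveBLAzer B/G FRET substrate after 2 hr at room temperature, 405 nm excitation, 460 and 530 nm emission.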

[13] = qHTS assay to identify small molecule agonists of the endoplasmic reticulum stress response signaling pathway - cell viability counter screen (AID 1159517; calls by dose curve)
Procedure, shortened: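 Cells, HeLa ESRE-bla; density, 1,500/well; dosing, 5 hr at 37 C, 5% CO2; readout, CellTiter-Glo luminescence after 30 min RT.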

[14] = target: Nuclear receptor ROR-gamma (Homo sapiens) (UniProt P51449); assay: qHTS assay to identify small molecule antagonists of the retinoid-related orphan receptor gamma (ROR-gamma) signaling pathway (AID 1159521)
Procedure, shortened: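 CHO Tet-on RORγ, RORE-luc reporter. Cpd 2 h pre-incubation, then dox hyclate 1 uM final, 16 h, 37 C/5% CO2. ONE-Glo luminescence; decrease = antagonist.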

[15] = qHTS assay to identify small molecule agonists of the AP-1 signaling pathway - cell viability counter screen (AID 1159525; calls by dose curve; further: nearly all actives have a fitted effect of over 55% in size)
Procedure, shortened: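 Luminescent ATP readout (Cell Titer Glo, 30 min RT), normalised to DMSO and tetra n-octyl ammonium bromide controls. Cells were ME-180 AP-1-bla in 0.5% dialyzed FBS Opti-MEM, with a 5 h, 37 °C compound exposure.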

[16] = qHTS assay to identify small molecule agonists of the AP-1 signaling pathway (AID 1159526; calls by dose curve; further: on the % scale 0 is the no-effect control and ±100 the full control effect)
[17] = target: Peroxisome proliferator-activated receptor delta (Homo sapiens) (UniProt Q03181); assay: qHTS assay to identify small molecule agonists of the peroxisome proliferator-activated receptor delta (PPARd) signaling pathway (AID 743212; calls by dose curve; further: on the % scale 0 is the no-effect control and ±100 the full control effect)
Procedure, shortened: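 HEK293H UAS-bla reporter cells, human PPARd system; compounds delivered in DMSO after 5 h plating, then at 37 C. Beta-lactamase FRET read, 2 h RT substrate step.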

[18] = target: Peroxisome proliferator-activated receptor delta (Homo sapiens) (UniProt Q03181); assay: qHTS assay to identify small molecule antagonists of the peroxisome proliferator-activated receptor delta (PPARd) signaling pathway (AID 743215; active means well fitted inhibition curve with a large enough effect in the signal ratio in the repeat runs, not every such curve was filed as active; the % refers to the signal ratio)
Procedure, shortened: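 PPARd-bla HEK293H cells (UAS-bla reporter) preincubated 5 h, then given compound plus 300 nM final L165041 agonist for 17 h at 37 C. Beta-lactamase activity read by LiveBLAzer B/G FRET substrate fluorescence after 2 h at room temperature.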

[19] = target: Bile acid receptor (Homo sapiens) (UniProt Q96RI1); assay: qHTS assay to identify small molecule agonists of the farnesoid-X-receptor (FXR) signaling pathway (AID 743220; active means well fitted activation curve with a large enough effect in the signal ratio in the repeat runs, not every such curve was filed as active; the % refers to the signal ratio; further: on the % scale 0 is the no-effect control and ±100 the full control effect)
Procedure, shortened: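 Beta-lactamase reporter under UAS control in GeneBLAzer FXR HEK 293T cells (5000/well) measured with LiveBLAzer FRET substrate after 2 h at room temperature. Compound exposure lasted 16 h at 37C.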

[20] = qHTS assay to identify small molecule antagonists of the retinoid-related orphan receptor gamma (ROR-gamma) signaling pathway - cell viability counter screen (AID 1159520)
Procedure, shortened: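 Cytotoxicity was read from cellular ATP (CellTiter-Glo luminescence) after 16 hr at 37 C with 1 uM doxycycline induction. The inducer was added 2 hr after compound transfer to Tet-on ROR gamma CHO cells.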

Sequence of Bile acid receptor (Homo sapiens) (Q96RI1 whole entry, looked up): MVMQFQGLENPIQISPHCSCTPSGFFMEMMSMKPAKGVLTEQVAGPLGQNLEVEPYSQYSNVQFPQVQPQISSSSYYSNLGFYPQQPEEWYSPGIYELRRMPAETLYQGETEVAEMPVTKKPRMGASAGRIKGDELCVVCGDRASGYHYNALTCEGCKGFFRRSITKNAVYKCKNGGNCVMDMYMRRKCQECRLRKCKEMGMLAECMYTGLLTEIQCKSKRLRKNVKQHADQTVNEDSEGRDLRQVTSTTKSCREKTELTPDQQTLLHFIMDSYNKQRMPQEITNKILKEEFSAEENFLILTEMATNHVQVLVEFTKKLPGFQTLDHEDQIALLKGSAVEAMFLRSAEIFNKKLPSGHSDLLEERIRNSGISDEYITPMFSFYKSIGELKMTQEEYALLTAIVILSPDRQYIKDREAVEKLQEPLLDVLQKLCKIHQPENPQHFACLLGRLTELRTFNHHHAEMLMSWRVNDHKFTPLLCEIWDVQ
Sequence of Peroxisome proliferator-activated receptor delta (Homo sapiens) (Q03181 whole entry, looked up): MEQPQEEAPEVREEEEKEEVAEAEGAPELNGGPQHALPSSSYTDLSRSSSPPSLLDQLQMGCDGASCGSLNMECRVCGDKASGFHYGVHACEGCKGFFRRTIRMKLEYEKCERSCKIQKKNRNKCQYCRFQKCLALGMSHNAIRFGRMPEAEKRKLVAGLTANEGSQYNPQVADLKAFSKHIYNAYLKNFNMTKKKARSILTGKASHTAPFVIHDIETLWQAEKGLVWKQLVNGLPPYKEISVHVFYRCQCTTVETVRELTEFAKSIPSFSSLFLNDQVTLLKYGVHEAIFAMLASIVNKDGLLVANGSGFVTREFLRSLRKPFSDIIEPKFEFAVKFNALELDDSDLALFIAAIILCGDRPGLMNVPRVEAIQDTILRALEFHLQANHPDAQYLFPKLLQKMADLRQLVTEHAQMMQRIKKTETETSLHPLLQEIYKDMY
Sequence of Vitamin D3 receptor (Homo sapiens) (P11473 whole entry, looked up): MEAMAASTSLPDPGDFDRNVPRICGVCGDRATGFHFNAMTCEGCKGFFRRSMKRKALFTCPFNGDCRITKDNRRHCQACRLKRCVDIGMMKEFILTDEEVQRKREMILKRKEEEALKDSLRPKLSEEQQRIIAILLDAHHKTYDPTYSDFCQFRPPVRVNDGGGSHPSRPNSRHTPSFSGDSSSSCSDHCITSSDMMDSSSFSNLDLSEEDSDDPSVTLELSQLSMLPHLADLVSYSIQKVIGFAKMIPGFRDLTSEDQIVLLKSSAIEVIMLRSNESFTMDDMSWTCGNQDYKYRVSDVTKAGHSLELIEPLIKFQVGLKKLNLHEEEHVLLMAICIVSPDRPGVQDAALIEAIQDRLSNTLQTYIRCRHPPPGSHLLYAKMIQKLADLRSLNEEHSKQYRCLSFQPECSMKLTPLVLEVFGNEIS

CN[C@@H]1[C@H](O)[C@H](NC)[C@H]2O[C@@]3(O)C(=O)C[C@@H](C)O[C@H]3O[C@@H]2[C@H]1O
inactive: outcome [1] | outcome [2] | outcome [3] | Potency [4] | outcome [5] | outcome [6] | outcome [7] | outcome [8] | outcome [9] | outcome [10] | outcome [11] | outcome [12] | outcome [13] | outcome [14] | outcome [15] | outcome [16]

CC(=O)c1ccc2c(c1)CCCC2
inactive: outcome [1] | outcome [17] | outcome [2] | Potency [4] | outcome [5] | outcome [6] | outcome [8] | outcome [10] | outcome [11] | outcome [12] | outcome [13] | outcome [15] | outcome [16]

Cc1ccccc1N1CCN(CCc2nnc3n2CCCC3)CC1
inactive: outcome [1] | outcome [17] | outcome [2] | outcome [18] | outcome [3] | outcome [19] | outcome [5] | outcome [7] | outcome [8] | outcome [9] | outcome [10] | outcome [11] | outcome [12] | outcome [13] | outcome [15] | outcome [16]

CCCCC(CC)C(=O)OC(C)C (stereo not given)
inactive: outcome [1] | outcome [2] | outcome [3] | Potency [4] | outcome [19] | outcome [6] | outcome [8] | outcome [10] | outcome [11] | outcome [12] | outcome [13] | outcome [20] | outcome [15] | outcome [16]

CC(C)c1ccccc1O
inactive: outcome [1] | outcome [17] | outcome [2] | outcome [18] | outcome [3] | Potency [4] | outcome [5] | outcome [6] | outcome [7] | outcome [8] | outcome [9] | outcome [10] | outcome [11] | outcome [12] | outcome [14] | outcome [15] | outcome [16]

Nc1c(NC/C=C\COc2cc(CN3CCCCC3)ccn2)c(=O)c1=O
inactive: outcome [17] | outcome [2] | outcome [18] | outcome [3] | Potency [4] | outcome [19] | outcome [7] | outcome [8] | outcome [9] | outcome [10] | outcome [11] | outcome [12] | activity change, negative = inhibition [14] -0.0898% [at 19 µM] | activation [16] -3.62% [at 15.8 µM]

O=C(CN1CCN(Cc2ccc3c(c2)OCO3)CC1)N1c2ccccc2Sc2ccccc21
inactive: outcome [1] | outcome [2] | Potency [4] | outcome [5] | outcome [7] | outcome [8] | outcome [9] | outcome [10] | outcome [11] | outcome [12] | outcome [20] | outcome [15] | outcome [16]

NS(=O)(=O)c1ccccc1OC(F)(F)F
inactive: outcome [1] | outcome [17] | outcome [2] | outcome [3] | Potency [4] | outcome [19] | outcome [5] | outcome [6] | outcome [7] | outcome [8] | outcome [10] | outcome [11] | outcome [12] | outcome [20] | outcome [14] | outcome [16]

CN(C)CCOCCN(C)CCO
inactive: outcome [1] | outcome [17] | outcome [2] | outcome [18] | outcome [5] | outcome [6] | outcome [7] | outcome [8] | outcome [9] | outcome [10] | outcome [11] | outcome [12] | outcome [20] | outcome [14] | outcome [15] | outcome [16]
